Bioassay records (PubChem)
An excerpt weighted towards active compounds, which were near 0.93% of everything screened.
AGP1-GFP MLPCN = yeast TOR pathway AGP1-GFP modulation | S. cerevisiae AGP1-GFP multiplex flow cytometry, 3 h; GFP as percent of DMSO wells | GFP response vs DMSO, % at 10 µM | 320,000 tested, 0.02% active;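 active means GFP response relative to DMSO above a set limit, near screen average plus 3 SD, cut at about 150% in these data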;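 further: median GFP channel fluorescence of the gated AGP1 strain per well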
CIT2-GFP yeast = yeast TOR pathway CIT2-GFP modulation. 320,000 tested, 0.065% active. AID 2029. GFP response vs DMSO, % at 10 µM. S. cerevisiae CIT2-GFP strain, flow cytometry, 3 h; 100 means same as DMSO wells;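 active means GFP response relative to DMSO above a set limit, near the screen mean plus 3 SD, cut at about 150% in these data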;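 further: ratio of well median GFP fluorescence to mean of DMSO wells on the plate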
MEP2 TOR yeast = modulators of TOR pathway MEP2-GFP in S. cerevisiae. S. cerevisiae MEP2-GFP strain, flow cytometry GFP, 3 h; 100% = DMSO control level. GFP response vs DMSO, % at 10 µM. 330,000 tested, 0.51% active;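 active means GFP response versus DMSO above a set limit, roughly screen mean plus 3 SD, cut at about 180% in these data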;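 further: median GFP fluorescence of the barcode-gated MEP2-GFP cells per well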
LAP4-GFP MLPCN = modulators of TOR pathway LAP4-GFP in S. cerevisiae; S. cerevisiae LAP4-GFP multiplex, flow cytometry GFP, 3 h; median GFP as percent of DMSO wells; GFP response vs DMSO, % at 10 µM; 320,000 tested, 0.34% active; AID 2023;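 active means GFP response vs DMSO above a set limit, about the screen mean plus 3 SD, cut at about 150% in these data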
RPL19A-GFP yeast = yeast TOR pathway RPL19A-GFP modulation; AID 2025; S. cerevisiae RPL19A-GFP strain, flow cytometry, 3 h; stronger effect = lower value; 330,000 tested, 0.3% active; percent response vs DMSO, % at 10 µM;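 active means percent response vs DMSO below 50%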;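 further: median channel GFP fluorescence of the barcoded RPL19A-GFP strain; ratio of sample median GFP to plate DMSO average so 100% = DMSO; lower means less RPL19A-GFP as with rapamycin TOR inhibition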
LAP4 cherry2 = yeast LAP4-GFP modulation, second cherry pick | S. cerevisiae LAP4-GFP strain, flow cytometry GFP, 3 h | shares compounds with LAP4-GFP MLPCN | 590 tested, 20% active | GFP response vs DMSO, % at 10 µM;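 active means GFP signal as percent of the solvent control above about 150%, meaning raised reporter expression, limit read from the data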;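 further: ratio of well median GFP fluorescence to plate DMSO mean so 100% = DMSO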
MEP2-GFP pick2 = second confirmation of modulators of TOR reporter MEP2-GFP in yeast | shares compounds with LAP4-GFP MLPCN | S. cerevisiae MEP2-GFP strain, flow cytometry GFP, 3 h | GFP response vs DMSO, % at 10 µM | 590 tested, 10% active | AID 2622;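 active means GFP signal above 150% of the solvent control wells, that is a rise of more than half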;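 further: median channel GFP fluorescence of all gated yeast cells per well; ratio of median GFP to plate DMSO average so 100% = DMSO level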
RPL19A-GFP pick2 = reconfirmed modulator of RPL19A-GFP TOR reporter in yeast. shares compounds with LAP4-GFP MLPCN. S. cerevisiae RPL19A-GFP strain, flow cytometry GFP, 3 h; stronger effect = lower value; 100% means same as DMSO wells. GFP response vs DMSO, % at 10 µM. 590 tested, 3% active;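 active means under 65% GFP response relative to DMSO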;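 further: median GFP channel fluorescence per well over the all cells gate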
CIT2-GFP pick2 = reconfirmed modulator of CIT2-GFP TOR reporter in yeast; S. cerevisiae CIT2-GFP strain, flow cytometry GFP, 3 h; DMSO control wells read 100%; shares compounds with LAP4-GFP MLPCN; 590 tested, 8% active; GFP response vs DMSO, % at 10 µM; AID 2624;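 active means GFP response vs DMSO above about 150%, limit read from the data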;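 further: median green fluorescence per well over all gated yeast cells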
AGP1 GFP CP2 = reconfirmed modulator of AGP1-GFP TOR reporter in yeast; shares compounds with LAP4-GFP MLPCN; AID 2643; S. cerevisiae AGP1-GFP strain, flow cytometry GFP, 3 h; percent response vs DMSO, % at 10 µM; 590 tested, under 10 active;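 active means over 150 percent of DMSO response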;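 further: median GFP channel fluorescence over all cells without mother daughter split; sample median GFP divided by mean DMSO control so 100% equals DMSO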
s288c autofluor = counter-screen for compound autofluorescence in yeast s288c cells; shares compounds with LAP4-GFP MLPCN; S. cerevisiae s288c, 520 nm autofluorescence, flow cytometry, 3 h; stronger effect = higher value; zero means same as solvent-only cells; fluorescence change (kMESF span) at 33 µM; 610 tested, under 10 active; AID 2757;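 active means fluorescence span over the dose series, or activity score, above about 33, limit read from the data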
* = called active by the depositor; · = no result shown; [ ] = remark or other dose.

SMILES	AGP1-GFP MLPCN	CIT2-GFP yeast	MEP2 TOR yeast	LAP4-GFP MLPCN	RPL19A-GFP yeast	LAP4 cherry2	MEP2-GFP pick2	RPL19A-GFP pick2	CIT2-GFP pick2	AGP1 GFP CP2	s288c autofluor
CC(C)(C)C(=O)OCCNc1nc(-c2ccccc2)nc2ccccc12	100	101	106	96	100	·	·	·	·	·	·
CC(=O)COc1ccc2c(C)c(C)c(=O)oc2c1	97	98	98	99	·	·	·	·	·	·	·
CCn1c(=O)c([N+](=O)[O-])c(NCc2ccco2)c2ccccc21	96	95	109	201*[may fluoresce green]	92	104	115	98	107	101	·
O=C(O)c1cccc(S(=O)(=O)Nc2ccc(S(=O)(=O)N3CCOCC3)cc2)c1	85	92	129	90	58	102	110	98	106	98	0
O=C(O)c1ccn2c(C(=O)c3ccccc3)c(-c3ccccc3)cc2c1	97	94	90	156*	99	·	·	·	·	·	0.51
O=C(Nc1ccccc1N1CCN(C(=O)c2ccc(Cl)cc2)CC1)c1ccc([N+](=O)[O-])o1	97	82	103	115	95	·	·	·	·	·	·
O=[N+]([O-])c1ccc(Sc2nc3ccccc3o2)c([N+](=O)[O-])c1	98	107	98	165*	102	·	·	·	·	·	0.51
Cc1ccc(NC(=O)CCc2ccccc2)cc1S(=O)(=O)N1CCOCC1	111	88	109	151*	88	101	100	99	102	99	0
COc1ccc(N2CCN(C(=O)c3ccc(Br)cc3)CC2)c([N+](=O)[O-])c1	122	72	99	199*	90	·	·	·	·	·	2.3
CCOC(=O)Cc1cc(=O)n(-c2nc3ccccc3s2)[nH]1	102	102	102	98	101	·	·	·	·	·	·
COc1ccc(-c2cn(Cc3ccc(C(=O)c4ccccc4)cc3)nn2)cc1	97	105	114	164*	87	100	96	99	120	100	·
Cc1cc(=O)oc2cc(Oc3ccc([N+](=O)[O-])cc3C(F)(F)F)ccc12	96	94	102	99	96	105	105	98	99	103	0.11
CC(C)(C)C1C/C(=C/c2ccccn2)C(=O)/C(=C/c2ccccn2)C1 (stereo unspecified)	80	84	97	162*	99	181*	98	104	106	96	0
O=C(CSc1cccc2cccnc12)OCC(=O)c1ccc(Br)cc1	102	108	97	105	98	·	·	·	·	·	·
O=[N+]([O-])c1ccc(Cl)c2cccnc12	93	94	99	87	94	·	·	·	·	·	·
CN(Cc1ccccc1C#N)S(=O)(=O)c1cccs1	101	103	106	99	110	·	·	·	·	·	·
Cc1cccc(C)c1NC(=O)CNC(=O)CCCN1C(=O)c2cccc3cccc(c23)C1=O	182*	414*	449*	375*	170	99	108	100	102	100	·
